# Counter-ions that a name gives are not always drawn.
# Test system: Staphylococcus aureus MW2 delta-mecA (mecA-)
# Assay: normalized GFP fluorescence (growth of mecA- strain) (fraction of control range); higher = more growth of mecA- strain
# Details: compound concentration: 150 uM; cefoxitin: subinhibitory; fluorescent label: GFP
# Summary of the method: (§1)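 Fluorescence from DsRed (540/590) and GFP (485/520) was recorded after 20 h of static growth at 37 °C and 90% humidity. The wells held a 1:1 mix of pre-induced S. aureus MW2 cells, gene-bearing with DsRed and gene-deleted with GFP, in LB with a daily-set subinhibitory antibiotic dose, dispensed at 5 µL/well onto 150 μM compound (1.5% DMSO) in 1536-well plates, single replicate. Each channel was scaled per plate between single-strain control medians, excluding plates with high untreated ratios and rows with DsRed/GFP >10.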
row,Structure (SMILES),normalized GFP fluorescence
1,CN(C)CC/C=C1/c2ccccc2COc2ccc(CC(=O)O)cc21 [Olopatadine hydrochloride (Opatanol)],0.475
2,CN(C)CCCN1c2ccccc2Sc2ccccc21,-0.00898
3,CCN(Cc1ccncc1)C(=O)C(CO)c1ccccc1 (stereo not given),0.402
4,CN(CCOc1ccc(NS(C)(=O)=O)cc1)CCc1ccc(NS(C)(=O)=O)cc1 [Dofetilide (Tikosyn)],0.244
5,CC(=O)OCC(=O)[C@@]12N=C(C)O[C@@H]1C[C@H]1[C@@H]3CCC4=CC(=O)C=C[C@]4(C)[C@H]3[C@@H](O)C[C@@]12C,0.231
6,CC(=O)Nc1c(I)c(NC(C)=O)c(I)c(C(=O)O)c1I,0.477
7,CN(C)CCCN1c2ccccc2CCc2ccc(Cl)cc21,-0.0283
8,O=c1[nH]c(=O)n([C@H]2C[C@H](O)[C@@H](CO)O2)cc1I,0.363
9,CC(C)(C(=O)O)c1ccc(C(O)CCCN2CCC(C(O)(c3ccccc3)c3ccccc3)CC2)cc1 (stereo not given),0.393
10,CNC1(C)C2CCC(C2)C1(C)C (stereo not given),0.71
11,C[C@]12CCC(=O)C=C1C=C[C@@H]1[C@@H]2CC[C@@]2(C)[C@H]1CC[C@@]21CCC(=O)O1,0.191
12,CC(=O)OCC(=O)[C@@]1(O)CC[C@H]2[C@@H]3CCC4=CC(=O)CC[C@]4(C)[C@H]3[C@@H](O)C[C@@]21C,0.58
13,CC(C)(C)NC[C@H](O)COc1nsnc1N1CCOCC1,0.208
14,CCc1cc(C(N)=S)ccn1,0.386
15,C[C@H]1[C@H](OC(=O)CCC(=O)O)O[C@@H]2O[C@@]3(C)CC[C@H]4[C@H](C)CC[C@@H]1[C@@]24OO3,0.737
16,CC(C)(C#N)c1cc(Cn2cncn2)cc(C(C)(C)C#N)c1,0.351
17,COc1ccc(C[C@@H]2c3cc(OC)c(OC)cc3CC[N@+]2(C)CCC(=O)OCCCCCOC(=O)CC[N@@+]2(C)CCc3cc(OC)c(OC)cc3[C@H]2Cc2ccc(OC)c(OC)c2)cc1OC [Cisatracurium besylate (Nimbex)],0.62
18,Cc1c(C(=O)NN2CCCCC2)nn(-c2ccc(Cl)cc2Cl)c1-c1ccc(Cl)cc1,0.177
19,CCN(CC)C(=O)c1cccc(C)c1,0.46
20,CC(=O)c1ccc2c(c1)N(CCCN1CCN(CCO)CC1)c1ccccc1S2,0.252

row,Structure (SMILES),normalized GFP fluorescence
1,c1ccc(CN(CC2=NCCN2)c2ccccc2)cc1,0.974
2,Nc1nc(=O)n([C@@H]2CS[C@H](CO)O2)cc1F [Emtricitabine],0.4
3,Cc1ccc(C)c(OCCCC(C)(C)C(=O)O)c1,0.121
4,COc1cc2nc(N3CCN(C(=O)c4ccco4)CC3)nc(N)c2cc1OC,0.593
5,Oc1cccc(O)c1,0.565
6,CNS(=O)(=O)CCc1ccc2[nH]cc(C3CCN(C)CC3)c2c1 [Naratriptan HCl],0.395
7,CN1CCC(=C2c3ccccc3CC(=O)c3sccc32)CC1 [Ketotifen fumarate (Zaditor)],0.402
8,CCCCC1=NC2(CCCC2)C(=O)N1Cc1ccc(-c2ccccc2-c2nnn[nH]2)cc1,0.0654
9,COc1ccccc1OCC(O)CO (stereo not given),0.274
10,Cc1cc(-c2ccccc2)nnc1NCCN1CCOCC1,0.44
11,CC1(C)O[C@@H]2C[C@H]3[C@@H]4CCC5=CC(=O)CC[C@]5(C)[C@@]4(F)[C@@H](O)C[C@]3(C)[C@]2(C(=O)CCl)O1,0.195
12,Cn1c(=O)c2c(ncn2CC2OCCO2)n(C)c1=O,0.29
13,NNC(=O)c1ccncc1,0.19
14,Fc1ccc([C@@H]2CCNC[C@H]2COc2ccc3c(c2)OCO3)cc1,-0.0171
15,C[C@@H](c1ncncc1F)[C@](O)(Cn1cncn1)c1ccc(F)cc1F,0.309
16,CCN(CCCCOC(=O)c1ccc(OC)c(OC)c1)C(C)Cc1ccc(OC)cc1 (stereo not given),0.41
17,Cc1cc2c(s1)Nc1ccccc1N=C2N1CCN(C)CC1,0.695
18,O=C(O)C1(C(=O)O)CCC1.[NH2-].[NH2-].[Pt+2],0.26
19,CCOC(=O)[C@H](CCc1ccccc1)N[C@H]1CCc2ccccc2N(CC(=O)O)C1=O,-0.00401
20,COc1ccc(O)cc1,0.353

# Test system: Staphylococcus aureus MW2 (mecA+)
# Assay: normalized DsRed fluorescence (growth of mecA+ strain) (fraction of control range); higher = more growth of mecA+ strain
# Details: compound concentration: 150 uM; cefoxitin: subinhibitory; fluorescent label: DsRed
# Summary of the method: as §1
row,Structure (SMILES),normalized DsRed fluorescence
1,CN(C)CC/C=C1/c2ccccc2COc2ccc(CC(=O)O)cc21 [Olopatadine hydrochloride (Opatanol)],0.587
2,CN(C)CCCN1c2ccccc2Sc2ccccc21,1.06
3,CCN(Cc1ccncc1)C(=O)C(CO)c1ccccc1 (stereo not given),0.607
4,CN(CCOc1ccc(NS(C)(=O)=O)cc1)CCc1ccc(NS(C)(=O)=O)cc1 [Dofetilide (Tikosyn)],1.28
5,CC(=O)OCC(=O)[C@@]12N=C(C)O[C@@H]1C[C@H]1[C@@H]3CCC4=CC(=O)C=C[C@]4(C)[C@H]3[C@@H](O)C[C@@]12C,0.567
6,CC(=O)Nc1c(I)c(NC(C)=O)c(I)c(C(=O)O)c1I,1.13
7,CN(C)CCCN1c2ccccc2CCc2ccc(Cl)cc21,0.939
8,O=c1[nH]c(=O)n([C@H]2C[C@H](O)[C@@H](CO)O2)cc1I,0.546
9,CC(C)(C(=O)O)c1ccc(C(O)CCCN2CCC(C(O)(c3ccccc3)c3ccccc3)CC2)cc1 (stereo not given),1.03
10,CNC1(C)C2CCC(C2)C1(C)C (stereo not given),0.669
11,C[C@]12CCC(=O)C=C1C=C[C@@H]1[C@@H]2CC[C@@]2(C)[C@H]1CC[C@@]21CCC(=O)O1,0.593
12,CC(=O)OCC(=O)[C@@]1(O)CC[C@H]2[C@@H]3CCC4=CC(=O)CC[C@]4(C)[C@H]3[C@@H](O)C[C@@]21C,0.595
13,CC(C)(C)NC[C@H](O)COc1nsnc1N1CCOCC1,0.811
14,CCc1cc(C(N)=S)ccn1,0.65
15,C[C@H]1[C@H](OC(=O)CCC(=O)O)O[C@@H]2O[C@@]3(C)CC[C@H]4[C@H](C)CC[C@@H]1[C@@]24OO3,0.712
16,CC(C)(C#N)c1cc(Cn2cncn2)cc(C(C)(C)C#N)c1,0.796
17,COc1ccc(C[C@@H]2c3cc(OC)c(OC)cc3CC[N@+]2(C)CCC(=O)OCCCCCOC(=O)CC[N@@+]2(C)CCc3cc(OC)c(OC)cc3[C@H]2Cc2ccc(OC)c(OC)c2)cc1OC [Cisatracurium besylate (Nimbex)],0.713
18,Cc1c(C(=O)NN2CCCCC2)nn(-c2ccc(Cl)cc2Cl)c1-c1ccc(Cl)cc1,0.769
19,CCN(CC)C(=O)c1cccc(C)c1,1.18
20,CC(=O)c1ccc2c(c1)N(CCCN1CCN(CCO)CC1)c1ccccc1S2,1.08

row,Structure (SMILES),normalized DsRed fluorescence
1,c1ccc(CN(CC2=NCCN2)c2ccccc2)cc1,0.762
2,Nc1nc(=O)n([C@@H]2CS[C@H](CO)O2)cc1F [Emtricitabine],0.622
3,Cc1ccc(C)c(OCCCC(C)(C)C(=O)O)c1,1.54
4,COc1cc2nc(N3CCN(C(=O)c4ccco4)CC3)nc(N)c2cc1OC,0.809
5,Oc1cccc(O)c1,0.516
6,CNS(=O)(=O)CCc1ccc2[nH]cc(C3CCN(C)CC3)c2c1 [Naratriptan HCl],0.662
7,CN1CCC(=C2c3ccccc3CC(=O)c3sccc32)CC1 [Ketotifen fumarate (Zaditor)],0.799
8,CCCCC1=NC2(CCCC2)C(=O)N1Cc1ccc(-c2ccccc2-c2nnn[nH]2)cc1,0.337
9,COc1ccccc1OCC(O)CO (stereo not given),0.991
10,Cc1cc(-c2ccccc2)nnc1NCCN1CCOCC1,0.611
11,CC1(C)O[C@@H]2C[C@H]3[C@@H]4CCC5=CC(=O)CC[C@]5(C)[C@@]4(F)[C@@H](O)C[C@]3(C)[C@]2(C(=O)CCl)O1,0.844
12,Cn1c(=O)c2c(ncn2CC2OCCO2)n(C)c1=O,1.05
13,NNC(=O)c1ccncc1,1.03
14,Fc1ccc([C@@H]2CCNC[C@H]2COc2ccc3c(c2)OCO3)cc1,1.15
15,C[C@@H](c1ncncc1F)[C@](O)(Cn1cncn1)c1ccc(F)cc1F,0.766
16,CCN(CCCCOC(=O)c1ccc(OC)c(OC)c1)C(C)Cc1ccc(OC)cc1 (stereo not given),0.559
17,Cc1cc2c(s1)Nc1ccccc1N=C2N1CCN(C)CC1,0.803
18,O=C(O)C1(C(=O)O)CCC1.[NH2-].[NH2-].[Pt+2],0.886
19,CCOC(=O)[C@H](CCc1ccccc1)N[C@H]1CCc2ccccc2N(CC(=O)O)C1=O,1.44
20,COc1ccc(O)cc1,0.504

# — the supplement of paper PMC7695840
